From PubChem BioAssay (NCI)
Compounds without any hit were thinned out: in the full panel of roughly 79,000, 15% have a hit. Values without a mark were called inactive. Calls of active or inactive are those of the source. Rule as the data show it: active = growth inhibition above about 70%; inactive = the rest.

Legend:
[1] = NCI Yeast Anticancer Drug Screen. Data for the rad50 strain (AID 155);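 also: 0% = growth of vehicle-only cultures of the same strain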; conditions: S. cerevisiae rad50 strain growth inhibition; at 50.0 µM; active compounds read high
Procedure, shortened: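 Genetically altered yeast (DNA repair pathway); compound treatment; growth inhibition vs vehicle ctrl.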

[2] = NCI Yeast Anticancer Drug Screen. Data for the mec2-1 strain (AID 157); conditions: S. cerevisiae mec2-1 strain, at 50.0 µM, active compounds read high
Procedure, shortened: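 Compounds were applied to mec2-1 yeast cells. Their growth was then compared with that of vehicle-treated cultures to give growth inhibition.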

[3] = NCI Yeast Anticancer Drug Screen. Data for the sgs1 mgt1 strain (AID 161);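 also: 0% = growth of cultures given vehicle only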; conditions: S. cerevisiae sgs1 mgt1 strain, at 50.0 µM, active compounds read high
Procedure, shortened: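 Yeast cells carrying a defined DNA-repair defect were exposed to test compounds. Growth inhibition was measured relative to vehicle-treated controls.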

[4] = NCI Yeast Anticancer Drug Screen. Data for the cln2 rad14 strain (AID 165);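 also: 0% = growth equal to vehicle treated cultures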; conditions: S. cerevisiae cln2 rad14 strain, at 50.0 µM, active compounds read high
Procedure, shortened: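 Strain: cln2 rad14 yeast, altered in cell cycle control and DNA damage repair. Read-out: growth inhibition vs vehicle.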

[5] = NCI Yeast Anticancer Drug Screen. Data for the bub3 strain (AID 167); conditions: S. cerevisiae bub3 mutant strain, at 50.0 µM, active compounds read high
Procedure, shortened: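 Yeast carrying a defined mutation is treated with each compound, and growth is compared with that of vehicle-exposed cells to give inhibition.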

[6] = NCI Yeast Anticancer Drug Screen. Data for the mlh1 rad18 strain (AID 175); conditions: S. cerevisiae mlh1 rad18 strain growth inhibition; at 50.0 µM; active compounds read high
Procedure, shortened: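 A repair-deficient yeast strain is exposed to test compound, and growth is scored relative to vehicle-treated controls.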

SMILES	growth inhibition [1]	growth inhibition [2]	growth inhibition [3]	growth inhibition [4]	growth inhibition [5]	growth inhibition [6]
COc1ccc(/C=N/NS(=O)(=O)c2ccc(/C=C3\NC(=O)N(C)C3=O)cc2)cc1	-10.5%	22.1%	-21.9%	6.5%	-23.7%	27.1%
CCOC(=O)c1nc2ccc(C(F)(F)F)cc2nc1Nc1ccc(OC)c(OC)c1	-16.7%	-11.9%	-15.7%	-6.15%	-17.4%	-8.75%
COCc1cc(CC(C)=O)nc(C/C=N/NC(N)=O)n1	-18.4%	-10.4%	-9.75%	-28.4%	-47%	-11.7%
OC1OC2COC(c3ccccc3)OC2C(O)C1O (centres undefined)	4%	-14.5%	8.15%	-3.35%	-3.3%	-20.9%
COc1ccc(C2C(=O)C(Cl)N2Nc2nc(C)cc(=O)[nH]2)cc1OC (centres undefined)	1.45%	-18.9%	4.2%	-2.3%	-27.9%	-15.8%
Nc1ncc2[nH]c(I)nc2n1	16.9%	19.9%	0.65%	0.7%	40.2%	26.4%
O=c1oc2ccc3ccccc3c2c(-c2ccc(O)cc2)c1-c1ccccc1	98.7% (active)	98.5% (active)	98.9% (active)	97.2% (active)	98.2% (active)	98.7% (active)
CNC(=O)SCC(NC(=O)CCC(N)C(=O)O)C(=O)NCC(=O)O (centres undefined)	-7.45%	9.55%	27.4%	28.4%	18.4%	36.3%
CN(C)c1ncnc2c1ncn2C1OC(CO)C(N)C1O (centres undefined)	19.2%	3%	26.1%	0.55%	28.5%	20.6%
COC(=O)CCN1CCN(CCO)CC1C (centres undefined)	-36.9%	-39.8%	-26.6%	-9.75%	-2%	-32.5%
Cc1cc(OC(=O)c2ccccc2)c(C)c(C)c1OC(=O)c1ccccc1	6.15%	-7.95%	15.2%	9.2%	8.4%	21.1%
CCOC(=O)c1sc2nc(-c3ccccc3)nn2c1CBr	17.1%	3.95%	11.9%	24.1%	18.6%	49.4%
O=C1Nc2cccc3cc(NCC(O)CCCl)cc1c23 (centres undefined)	17.4%	3.1%	18.2%	-5.8%	14.6%	20.6%
Cc1cnc2cc(Cl)ccc2c1SCC(=O)O	3.6%	-39.7%	-42.9%	-24.4%	-36.6%	1.05%
O=C(C(=O)c1cccc(Cl)c1)c1ccccc1	21.4%	24.6%	5%	2.85%	-15.2%	-5.45%
CCOc1cc2c(cc1C(CC)c1ccccc1)OCO2 (centres undefined)	6.75%	12.6%	9.75%	3%	17.6%	14.7%
CC(C)(C)/C(=N\[N+](C)(C)C)c1ccccc1	7.85%	6.4%	0.4%	-1.3%	6.8%	10.6%
O=C(N/N=C1\CCc2ccccc2C1)N/N=C1\CCc2ccccc2C1	20.4%	17.1%	11.7%	-5.85%	-18.9%	9.6%
CN(C)c1ccc(C2(c3ccc(N(C)C)cc3)c3ccccc3C(=O)N2N)cc1	54.1%	34.5%	18.2%	43.5%	77.5% (active)	21.7%
CC(=O)Nc1ccc(/C=C/C(=O)O)cc1	-38.6%	-30.6%	-21.7%	-6.05%	-31.2%	-30.8%

SMILES	growth inhibition [1]	growth inhibition [2]	growth inhibition [3]	growth inhibition [4]	growth inhibition [5]	growth inhibition [6]
N=C(N=C(C(Cl)(Cl)Cl)C(Cl)(Cl)Cl)N=C(C(Cl)(Cl)Cl)C(Cl)(Cl)Cl	8.75%	15.3%	11.1%	-8.55%	-24.2%	19.6%
OCCOCn1nc(-c2ccccc2)nc1-c1cnccn1	-13.4%	-4.55%	-20.3%	-27.9%	-38.1%	-24.1%
CC(=O)OCC1OC(n2ncnc2CBr)C(OC(C)=O)C(OC(C)=O)C1OC(C)=O (centres undefined)	30%	-3.4%	12.4%	8.45%	-4.8%	10.6%
CC(NC(=O)Nc1ccccc1Cl)c1ccccc1 (centres undefined)	-2.05%	17.6%	1.5%	-10.8%	34%	11.1%
COC(=O)c1ccc(O)c(CN(C)C)c1	26.6%	-10.6%	6.6%	3.4%	-15.1%	18.8%
Cc1ccc(NCC(O)CN2CCOCC2)cc1 (centres undefined)	34.2%	14.3%	27.2%	-8.05%	6.5%	36.2%
CC(=O)O[C@H]1C[C@]2(C)C(CCC3O[C@@]32C)[C@@]2(CC(c3ccoc3)OC2O)[C@@H]1C (some centres undefined)	-10.8%	-16.1%	-29.9%	-10.1%	-23.1%	-13.2%
CCC(=O)CCN(CC)CC	-39.6%	-33.3%	-55.8%	-5%	-35.3%	-40.4%
O=C(O)c1cc(Br)cc([N+](=O)[O-])c1	-9.15%	15.1%	-14.9%	-49.3%	-16.2%	21.1%
CCC(C)NC(=O)/C=C/c1ccccc1 (centres undefined)	31.9%	17.1%	14.4%	12.4%	-1.1%	6.65%
COc1ccc(N2C(=O)C(C)SC23C(=O)Nc2ccccc23)cc1 (centres undefined)	13.6%	20.4%	5.75%	2.5%	4.75%	18.8%
CO/C(=N\N=C\c1cccc(C(F)(F)F)c1)c1ccncc1	27.3%	6.4%	-2.2%	-6.05%	5.1%	12.2%
CCCCn1c(CCC)nc([N+](=O)[O-])c1Sc1ncn[nH]1	-4.15%	6.15%	-28.4%	-1%	-20.2%	8.6%
O=C(CN1CCOCC1)CC(O)(C(F)(F)F)C(F)(F)F	0.35%	2.05%	-1.65%	7.1%	1.85%	72.7% (active)
CCCCCCCCC(C)c1cccc(C(C)CCCCCCCC)c1O (centres undefined)	33%	14.6%	10.5%	22.2%	14.8%	2.6%
C[N+]1(C)CC2CCC1C2 (centres undefined)	1.1%	16.1%	17.6%	-27.8%	-9.05%	-7.1%
O=C(/C=C/c1ccccc1)NCC(O)CO (centres undefined)	7.1%	-2.95%	-3.65%	-0.3%	0.5%	11.7%
CC1C(O)CC23COC(=O)C2=CCCC3C1(C)CCC1COC(=O)C1 (centres undefined)	-5.05%	-21.9%	17.9%	5.85%	-10.4%	7.45%
CCn1cc(C(=O)O)c(=O)c2ccc(-c3ccncc3)cc21	3.35%	8.7%	5.75%	-7.85%	17%	11.4%
